Among the data in PubChem BioAssay (NCI) are growth values, retold here.

Holding throughout (assay): NCI-60 one-dose screen, 48 h (100 = growth as untreated, 0 = no growth, -100 = all killed)
What all share (conditions): 10 µM unless noted

In test [1] the test system is NCI-H23 lung.
For test [2], the system named is NCI-H226 lung.
Test [3] relates to NCI-H322M lung.
Test [4] deals with HOP-62 NSCLC.
Test [5] relates to NCI-H460 lung.
Test [6] relates to HOP-92 NSCLC.
Test [7] concerns NCI-H522 lung.
In test [8] the test system is A549/ATCC NSCLC.
In test [9] the test system is 786-0 renal.
The test system of test [10] is COLO 205 colon.
For test [11], the system named is DU-145 prostate.
Test [12] deals with K-562 leukemia.
The subject of test [13] is MALME-3M melanoma.
Test [14] relates to MDA-MB-231 breast.
Test [15] relates to RXF 393 renal.
Test [16] deals with SF-268 CNS.
Test [17] concerns SF-295 CNS.
Test [18] has as its system SF-539 CNS.
For test [19], the system named is UACC-257 melanoma.
For test [20], the system named is M14 melanoma.

About 83,000 compounds went through this panel and 20% of them were active in at least one assay; those are over-represented in the sample as a whole.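 Negative percent growth values reflect cell death: -40 means 40% of the cells present at the start died, and -100 means all died.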 Unmarked numbers belong to inactive results. Active and inactive are the calls of the source. The calls were made as follows: active = growth percent below 10; inactive = the rest.

Regarding `CC(O)(CO)c1ccccc1` (stereo not given), the growth in test [1] is 96%; in test [2], 99.6%; in test [3], 102%; in [4] it was 96.9%; in test [5] it was 105%; in test [6], 94.2%. Also, the growth in [7] was 105%; in test [8], 99.2%; in [9], 99%; in test [10], 103%; in [11] it was 105%; in test [12] it was 120%. Further, the growth in test [13] is 95.3%; in test [14] it was 97.7%; in test [15], 109%; in test [16], 101%; in [17] it was 98.6%; in test [18], 92.4%. Besides, the growth in test [19] is 93.9%; in test [20], 94.6%.

Consider `CCOC(=O)c1c(C)nc2c(c1N)C(=O)C(=O)N2Cc1ccc(C(F)(F)F)cc1`, for which the growth in test [1] is 69.8%; in [2], 73.2%; in [3] it was 97.3%; in test [4], 60.5%; in [5], 93.7%; in test [6], 50.3%. Further, the growth is 31% in [7]; 84.3% in [8]; 33.9% in [9]; 101% in test [10]; 84.5% in test [11]; 36.2% in test [12]. Besides, the growth was 59.3% in [13]; 75.6% in [14]; 58.7% in test [15]; 59.7% in test [16]; 81% in test [17]; 52.6% in test [18]. The values for the growth in [19] and in test [20] were 74.2% and 53%, respectively.

Consider `Cc1ccc(C2C3CC4CCCCC4N3[C@@]3(C(=O)Nc4cc(Cl)ccc43)C2C(=O)c2nc3ccccc3[nH]2)cc1` (stereo not given in full), for which the growth in test [1] is 57.8%; in [2] it was 62.7%; in test [3] it was 63.3%; in [4] it was 66.5%; in [5], 15.9%; in test [6], 44.1%. Also, the growth is 54% in test [7]; 31.1% in [8]; 35.2% in test [9]; 30.6% in test [10]; 64.3% in test [11]; 26.2% in [12]. The growth in test [13] is 33.9%; in test [14] it was 30.6%; in test [15] it was 15.5%; in test [16], 38.3%; in [17], 27.9%; in [18], 50.3%. In addition, the figures for the growth in test [19] and in test [20] were 35.1% and 27.9%, respectively.

Take `O=c1[nH]c(=O)[nH]c(=S)[nH]1`: the growth in test [1] is 98.5%; in [2] it was 97.9%; in [3], 95.6%; in test [4], 102%; in test [5], 105%; in test [6] it was 101%. Also, the growth in test [7] was 94.6%; in test [8], 99.7%; in test [9], 102%; in test [10] it was 103%; in [11] it was 105%; in [12], 105%. Also, the growth in [13] was 98%; in [14] it was 102%; in test [15], 107%; in test [16], 102%; in [17] it was 102%; in [18], 98.8%. The growth is 101% in test [19] and 100% in test [20].

For `CNC(=O)NCC1OC(n2cnc3c(NC(=O)Nc4ccccc4)ncnc32)C(O[Si](C)(C)C(C)(C)C)C1O[Si](C)(C)C(C)(C)C` (stereo not given), the growth was 36.3% in test [1]; 49% in test [2]; 87.3% in [3]; 61.7% in [4]; -6.74% (active) in test [5]; -2.68% (active) in test [6]. The growth in test [7] was 46.2%; in test [8], 23%; in test [9], 16.5%; in [10], -100% (active); in test [11], 52.2%; in test [12] it was 34.5%. The growth is 48.9% in [13]; 37.7% in test [14]; -37% (active) in [15]; 36% in test [16]; 45.1% in test [17]; 33.4% in test [18]. In addition, the values for the growth in test [19] and in test [20] were 42.8% and 33%, respectively.

In the case of `O=C(Nc1nc2ccc(S(=O)(=O)Nc3ccc(C4(C(F)(F)F)CC4)cc3)cc2[nH]1)c1cnccn1`, the growth was 43.6% in test [1]; 54.1% in [2]; 46.6% in test [3]; 51.5% in test [4]; 8.38% (active) in test [5]; 39.3% in test [6]. Further, the growth in [7] was 26.9%; in [8] it was 35.1%; in test [9], 33.9%; in test [10], 35.1%; in test [11], 30.4%; in [12] it was 21.4%. In addition, the growth in test [13] is 37.3%; in test [14] it was 59.2%; in test [15], 28.6%; in test [16] it was 34.3%; in test [17], 33.4%; in test [18] it was 5.95% (active). The growth was 48.5% in test [19] and 34.7% in test [20].

In the case of `CN(C)CCCn1c2c(c3ccc(-c4ccn[nH]4)cc3c1=O)C(=O)c1ccccc1-2`, the growth in test [1] is 21.6%; in test [2], 6.87% (active); in test [3], 81.9%; in test [4] it was 5.59% (active); in test [5], 1.55% (active); in test [6], 34.1%. For the same molecule, the growth in test [7] is 25.9%; in [8], 0.619% (active); in test [9], 2.46% (active); in test [10], 43%; in test [11] it was 4.84% (active); in [12], 24.5%. Moreover, the growth in test [13] was 39.7%; in test [14], 71.1%; in [15], 68.3%; in test [16], 44.6%; in test [17], 1.34% (active); in test [18] it was 46.4%. For the same molecule, the growth in [19] was 70.3%; in [20], 48%.

For the molecule `O=C(Nc1nc(-c2ccc(Br)cc2)cs1)c1cc(-c2ccc(Br)cc2)nc2ccc(Cl)cc12`, the growth is 69.7% in test [1]; 76.3% in test [2]; 89.9% in test [3]; 80.1% in test [4]; 88.3% in test [5]; 71.7% in test [6]. Besides, the growth in [7] is 76.9%; in [8], 84.8%; in test [9], 94.3%; in test [10], 84.5%; in test [11], 92.6%; in test [12], 56.6%. The growth in test [13] was 105%; in test [14], 74.1%; in [15], 100%; in test [16], 85%; in test [17], 97.8%; in test [18], 99.1%. The figures for the growth in [19] and in test [20] were 101% and 99.1%, respectively.

As for `CCOc1ccc(/C=N/Nc2cc(C)nc3ccc(Cl)cc23)cc1`, the growth was 78.9% in [1]; 79.5% in test [2]; 66.9% in [3]; 94.4% in [4]; 3.37% (active) in test [5]; 50.5% in test [6]. Also, the growth in test [7] was 58.4%; in test [8], 59.9%; in test [9] it was 33.2%; in test [10], 21%; in test [11], 44.4%; in test [12] it was -38.7% (active). Also, the growth in test [13] was -38.9% (active); in test [14] it was 43%; in test [15] it was 0.829% (active); in test [16], 75.2%; in [17], -64.6% (active); in [18] it was 83.6%. Moreover, the figures for the growth in [19] and in [20] were 69.5% and -39.6% (active), respectively.

With `CCCCCCN(C)Cc1ccc(OCCOc2ccc(CN(C)CCCCCC)cc2)cc1`, the growth in [1] is 11%; in test [2] it was 50%; in test [3], 3.16% (active); in test [4], 17.9%; in [5], -77.5% (active); in [6] it was -9.72% (active). For the same molecule, the growth in test [7] is 35.3%; in test [8], 44%; in test [9], -72.6% (active); in test [10], -67.4% (active); in [11], 50.1%; in test [12], -20.7% (active). The growth was -80.6% (active) in [13]; 4.17% (active) in [14]; -29.2% (active) in test [15]; 45.5% in test [16]; -51.9% (active) in test [17]; 13.5% in [18]. Further, the growth is -52.5% (active) in test [19] and -96.9% (active) in [20].

Regarding `COc1ccc(CNCCN2C(=O)c3ccc4c5c(ccc(c35)C2=O)C(=O)N(CCNCc2ccc(OC)cc2)C4=O)cc1`, the growth in test [1] is -52.5% (active); in test [2], -63.7% (active); in test [3], -74.2% (active); in test [4], -33.8% (active); in [5], -78.8% (active); in test [6], -46.8% (active). Further, the growth in test [7] is -80.9% (active); in test [8], -84.1% (active); in test [9], -76.5% (active); in [10], -40.9% (active); in [11] it was -90.6% (active); in test [12] it was -37.8% (active). The growth is -76.3% (active) in [13]; -16.7% (active) in [14]; -93% (active) in [15]; -71.2% (active) in test [16]; -62.2% (active) in [17]; -77.3% (active) in test [18]. Moreover, the values for the growth in [19] and in [20] were -91% (active) and -72.8% (active), respectively.

Take `Cc1cc(C(=O)Nc2ncnc3nc[nH]c23)no1`: the growth in [1] was 101%; in test [2] it was 92.3%; in [3], 90.6%; in test [4] it was 92.6%; in test [5], 106%; in [6], 102%. The growth in [7] is 94.3%; in test [8], 100%; in test [9], 103%; in [10], 104%; in test [11], 108%; in test [12], 87%. Moreover, the growth is 105% in test [13]; 105% in test [14]; 107% in test [15]; 99.7% in [16]; 99.3% in [17]; 96.9% in test [18]. Besides, the growth is 112% in test [19] and 99% in test [20].

Take `NC(=O)c1cccc(-n2ccc3cc(NC(=O)Nc4cc(C(F)(F)F)cc(C(F)(F)F)c4)ccc32)n1`: the growth was 44.5% in test [1]; 70% in [2]; 71.4% in test [3]; 44.8% in test [4]; 29% in [5]; 52.5% in [6]. Further, the growth is 59.1% in test [7]; 34.1% in test [8]; 24.3% in test [9]; 62.5% in test [10]; 50.7% in test [11]; 33.4% in test [12]. For the same molecule, the growth in test [13] is 43.1%; in test [14] it was 65.5%; in test [15], 7.56% (active); in test [16] it was 38.5%; in test [17], 18.5%; in [18], 52.2%. The growth is 72.2% in test [19] and 51% in [20].

For `C[C@H]1[C@H](C)CC[C@]2(CO)CC[C@]3(C)C(=CC[C@@H]4[C@@]5(C)CCCNC(C)(C)[C@@H]5CC[C@]43C)[C@H]12`, the growth in test [1] was 36.1%; in test [2], -99% (active); in [3] it was -17.9% (active); in [4], -23.1% (active); in test [5], -83.3% (active); in test [6] it was -5.92% (active). The growth in test [7] is -77.8% (active); in test [8], 12%; in test [9] it was -81% (active); in [10], -78.3% (active); in [11], -17.4% (active); in test [12], -49.1% (active). Moreover, the growth was -71.9% (active) in test [13]; -54.8% (active) in test [14]; -27.9% (active) in test [15]; 5.71% (active) in test [16]; -64.6% (active) in [17]; -36.5% (active) in test [18]. For the same molecule, the growth in test [19] was -36.9% (active); in test [20], -73.2% (active).
